Consider 13 compounds from PubChem BioAssay (NCATS).

Test [1] can be described thus: Quantitative High-Throughput drug screen in 47 multiple myeloma cell lines against the NCATS MIPE library collection: XG6_PLB cell viability assay (AID 1919865). Also: nearly all actives have a fitted effect of over 40% in size. Also: potency is read from the fitted curve at half-maximal effect. In a few lines: (§1)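 500 cells/well per myeloma line exposed to pinned MIPE 4.0 compounds for 48 h at 37 °C, 5% CO2. Viability read as ATP by CellTiter-Glo luminescence, normalised to DMSO-only (100%) and media-only (0%) wells.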

A short description of test [2]: Quantitative High-Throughput drug screen in 47 multiple myeloma cell lines against the NCATS MIPE library collection: XG1_PLB cell viability assay (AID 1919866). Also: nearly all actives have a fitted effect of over 35% in size. Also: potency is read from the fitted curve at half-maximal effect. In a few lines: as §1
The nature of test [3]: Quantitative High-Throughput drug screen in 47 multiple myeloma cell lines against the NCATS MIPE library collection: PE2_PLB cell viability assay (AID 1919869). Also: nearly all actives have a fitted effect of over 35% in size. Also: potency is read from the fitted curve at half-maximal effect. The essentials:
as §1

Test [4] is described as follows: Quantitative High-Throughput drug screen in 47 multiple myeloma cell lines against the NCATS MIPE library collection: PCM6_Riken cell viability assay (AID 1919870). Also: nearly all actives have a fitted effect of over 30% in size. Also: potency is read from the fitted curve at half-maximal effect. In a few lines:
as §1

Test [5] can be described thus: Quantitative High-Throughput drug screen in 47 multiple myeloma cell lines against the NCATS MIPE library collection: RPMI8226_ATCC cell viability assay (AID 1919871). Also: nearly all actives have a fitted effect of over 30% in size. Also: potency is read from the fitted curve at half-maximal effect. In a few lines:
as §1

Test [6] is described as follows: Quantitative High-Throughput drug screen in 47 multiple myeloma cell lines against the NCATS MIPE library collection: KMS28BM_JCRB cell viability assay (AID 1919874). Also: nearly all actives have a fitted effect of over 35% in size. Also: potency is read from the fitted curve at half-maximal effect. The essentials:
as §1

Test [7] is described as follows: Quantitative High-Throughput drug screen in 47 multiple myeloma cell lines against the NCATS MIPE library collection: OPM2_DSMZ cell viability assay (AID 1919872). Also: nearly all actives have a fitted effect of over 30% in size. Also: potency is read from the fitted curve at half-maximal effect. In a few lines: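 Relative luminescence from CellTiter-Glo served as the viability signal, referenced to DMSO-treated (100%) and cell-free medium (0%) controls. Treatment lasted 48 hours at 37C with 500 cells per well.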

Test [8] can be described thus: Quantitative High-Throughput drug screen in 47 multiple myeloma cell lines against the NCATS MIPE library collection: KMS11_JCRBsus cell viability assay (AID 1919873). Also: nearly all actives have a fitted effect of over 50% in size. Also: potency is read from the fitted curve at half-maximal effect. In a few lines: as §1
The nature of test [9]: Quantitative High-Throughput drug screen in 47 multiple myeloma cell lines against the NCATS MIPE library collection: VP6_DJ cell viability assay (AID 1919867). Also: potency is read from the fitted curve at half-maximal effect; nearly all actives have a fitted effect of over 40% in size. In a few lines:
as §1

A short description of test [10]: Quantitative High-Throughput drug screen in 47 multiple myeloma cell lines against the NCATS MIPE library collection: UTMC2_PLB cell viability assay (AID 1919868). Also: nearly all actives have a fitted effect of over 55% in size. Conditions: CellTiter-Glo ATP luminescence, 48 h; viability (% of DMSO control): at 45.8 µM (top of the series). In a few lines:
as §1
(In general: Cellular ATP, detected with luciferase, serves as a proxy for viable cell number.)

Inconclusive results are not listed. A number with no mark means an inactive call. The source made the active and inactive calls. Calls follow the shape of the dose curve; as a rule, active = well fitted cell-killing curve with a large enough effect; inconclusive = small, poorly fitted or top-dose-only effect, or effect the other way; inactive = no such curve, though single readings can be large or run the other way.

`CCC(=O)NC[C@H](Cc1ccc(OCCc2nc(-c3ccccc3)oc2C)cc1)NC(C)=CC(=O)c1ccc(C(F)(F)F)cc1`: the Potency was 16.6 µM (active) in test [1], 5.26 µM (active) in [2], 11.8 µM (active) in [3] and 23.5 µM (active) in [5]. Also, the Potency entry in test [4] and in test [6] was “inactive” throughout.

Consider `CC(C)OC(=O)CCCC=CC[C@@H]1[C@H](C=C[C@@H](O)COc2cccc(C(F)(F)F)c2)[C@H](O)C[C@@H]1O`, for which the Potency in [1] was 16.6 µM (active); in [2], 18.7 µM (active); in test [3], 16.6 µM (active); in [4], 20.9 µM (active); in test [5] it was 10.5 µM (active); in [7], 23.5 µM (active). Also, the Potency was 16.6 µM (active) in [8] and 18.7 µM (active) in [6].

As to `Nc1ncnc2c1ncn2[C@@H]1O[C@@H](CO)[C@H](O)[C@H]1O`, the Potency entry in [1], in [2], in test [3], in [5], in test [7] and in test [8] was “inactive” each time.

On to `CC(C(=O)O)c1ccc(-c2ccccc2)c(F)c1` (centres undefined), for which the Potency is 20.9 µM (active) in [1], 9.35 µM (active) in test [2], 14.8 µM (active) in test [4] and 14.8 µM (active) in test [6]. Besides, the Potency result in test [5] and in test [7] was “inactive” each time.

Consider `Cc1nnc(C(C)C)n1C1C[C@H]2CC[C@@H](C1)N2CC[C@H](NC(=O)C1CCC(F)(F)CC1)c1ccccc1` (some centres undefined), for which the Potency in [1] is 4.69 µM (active); in test [9], 23.5 µM (active). Also, the Potency entry in test [10], in [5], in test [7], in test [8] and in test [6] was “inactive” throughout.

Take `CC(C)OC(=O)C(C)(C)Oc1ccc(C(=O)c2ccc(Cl)cc2)cc1`: the Potency entry in test [1], in [10] and in test [6] was “inactive” throughout. Further, the Potency in [9] is 26.4 µM (active); in test [3] it was 20.9 µM (active); in test [5], 18.7 µM (active).

As to `C[N+](C)(C)CC(=O)O`, the Potency result in [1], in [2], in test [3], in test [4], in test [8] and in test [6] was “inactive” throughout.

For the compound `NC(=O)c1cnc(-c2ccc(C3(N)CCC3)cc2)c(-c2ccccc2)c1`, the Potency in [1] is 16.6 µM (active); in test [3], 5.9 µM (active); in [4], 1.32 µM (active); in test [7], 20.9 µM (active). Further, the Potency entry in test [2] was “inactive”.

Regarding `C=C1C(=O)OC(CCCCCCCC)C1C(=O)O` (centres undefined), the Potency in [1] was 20.9 µM (active); in test [2], 14.8 µM (active); in test [4], 23.5 µM (active). The Potency entry in [7] and in [6] was “inactive” throughout.

Take `CN(C)Cc1ccc(-c2nc3cccc4c3n2CCNC4=O)cc1`: the Potency in test [1] is 16.6 µM (active); in test [2] it was 20.9 µM (active); in [3] it was 20.9 µM (active); in test [4], 14.8 µM (active); in [8], 26.4 µM (active).

With `COc1ccc(Cc2nccc3cc(OC)c(OC)cc23)cc1OC`, the Potency in test [1] was 13.2 µM (active); in [2], 14.8 µM (active); in [7], 11.8 µM (active); in test [8], 18.7 µM (active); in test [6] it was 20.9 µM (active). For the same compound, the Potency entry in test [5] is “inactive”.

As to `O=C1NC(=O)C(=Cc2cccc(C(F)(F)F)c2)S1`, the Potency was 20.9 µM (active) in [1], 16.6 µM (active) in test [2] and 7.43 µM (active) in test [5]. Further, the Potency result in [7] and in test [6] was “inactive” throughout.

Turning to `NC[C@@H]1O[C@@H](O[C@H]2[C@@H](O)[C@H](O[C@@H]3[C@@H](O)[C@@H](N)C[C@H](N)[C@H]3O[C@H]3O[C@H](CN)[C@@H](O)[C@@H](O)[C@H]3N)O[C@H]2CO)[C@H](N)[C@@H](O)[C@@H]1O`, the Potency entry in test [1], in test [2], in test [3], in [4], in test [5] and in test [7] was “inactive” throughout. For the same compound, the Potency entry in test [8] and in test [6] was “inactive” each time.
